These results are taken from PubChem BioAssay.

Results filed as inconclusive are left out. Active and inactive are the calls of the source.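 The calls were made as follows, unless noted: active = normalized viability below 100% at a tested concentration; inactive = the rest.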

Assay [1] in a line: growth inhibition of DIPG glioma cells, dose response, cell-based, SU-DIPG-XVII, MIPE5.0, CellTiter-Glo, qHTS (AID 1347060; cut-off not given, nearly all actives have AC50 up to about 26 µM;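 also: cells exposed to compound for 48 hours before viability readout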). The conditions noted are these: SU-DIPG-XVII viability, CellTiter-Glo ATP luminescence. (ATP-based viability assays read luminescence as a measure of living cells.)
A short description of assay [2]: growth inhibition of DIPG glioma cells, dose response, cell-based, JHH-DIPG-1, MIPE4.0, CellTiter-Glo, qHTS (AID 1347062; cut-off not given, nearly all actives have AC50 up to about 27 µM;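 also: cells exposed to compound for two days before readout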). The conditions noted are these: JHH-DIPG-1 viability, CellTiter-Glo ATP luminescence.
Assay [3] can be described thus: growth inhibition of DIPG glioma cells, dose response, cell-based, SU-DIPG-IV, MIPE4.0, CellTiter-Glo, qHTS (AID 1347063; cut-off not given, nearly all actives have AC50 up to about 30 µM;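 also: compound exposure lasted 48 hours before the viability readout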). Particulars: SU-DIPG-IV viability, CellTiter-Glo ATP luminescence.
The nature of assay [4]: viability loss in pontine glioma line – cell-based, SU-DIPG-XXV, MIPE5.0, CellTiter-Glo, qHTS, dose response (AID 1347065; cut-off not given, nearly all actives have AC50 up to about 26 µM;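 also: cells exposed to compound for 48 hours before ATP readout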). The conditions noted are these: CellTiter-Glo ATP luminescence.
Assay [5] can be described thus: JHH-DIPG-1 glioma cell viability, MIPE5.0 library, CellTiter-Glo luminescence, qHTS (AID 1347067; cut-off not given, nearly all actives have AC50 up to about 26 µM;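 also: cells exposed to compound for 48 hours before readout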). Particulars: JHH-DIPG-1 glioma viability, CellTiter-Glo ATP luminescence.
Assay [6] can be described thus: SU-DIPG-XXV glioma cell viability, MIPE5.0 library, qHTS (AID 1347068; cut-off not given, nearly all actives have IC50 up to about 30 µM;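 also: cells exposed to compound for 48 hours before viability readout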). On the technique in general: In qHTS, concentration-response curves come from the screen itself.
The nature of assay [7]: modifiers of HSF1 nuclear foci, imaging, Selleck Cancer Library (AID 1347162; in the data active = plate-normalised HSF1 focus index below about 0.46). Particulars: human cells, at 10 µM; SSMD: measured here: HSF1 foci SSMD mean; cell count: measured here: cell number; plate-normalised HSF1 focus index: stronger effect = lower value.
Assay [8] is described as follows: ovarian cancer cell viability with rucaparib, profiling panel, oncology-focused library, rucaparib conditional (AID 1508598). Particulars: patient-derived ovarian cancer cells, CellTiter-Glo viability, 144 h, stronger effect = lower value.

The term AC50 denotes the concentration giving half of the maximal activity seen. By IC50 is commonly meant the concentration that inhibits the measured activity by half. What is called viability is a read-out of living cells in per cent, often relative to untreated cells. Take `CC(C)C[C@H](NC(=O)CNC(=O)c1cc(Cl)ccc1Cl)B1OC(=O)CC(CC(=O)O)(C(=O)O)O1` (some centres not stated): the AC50 in assay [1] is 0.209 µM (active); in assay [2], 0.132 µM (active); in assay [3] it was 0.0662 µM (active); in assay [4] it was 0.0833 µM (active); in assay [5], 0.235 µM (active). Besides, the concentration for half-maximal inhibition (IC50) in assay [6] is 0.132 µM (active). Moreover, the SSMD in assay [7] amounted to 2.92. For the same compound, in assay [7], the cell count amounted to 7560. In addition, the plate-normalised HSF1 focus index in assay [7] is 1.18 (inactive). Further, the viability was 104% (inactive) in assay [8] (at 0.000305 µM, OCI-C5x cells, with rucaparib 10 µM, 100% = cells with rucaparib alone); 124% (inactive) in assay [8] (at 0.000305 µM, OCI-C5x cells, without rucaparib); 111% (inactive) in assay [8] (at 0.000305 µM, OCI-P5x cells, with rucaparib 20 µM, 100% = cells with rucaparib alone); 113% (inactive) in assay [8] (at 0.000305 µM, OCI-P5x cells, without rucaparib); 107% (inactive) in assay [8] (at 0.00122 µM, OCI-C5x cells, with rucaparib 10 µM, 100% = cells with rucaparib alone); 123% (inactive) in assay [8] (at 0.00122 µM, OCI-C5x cells, without rucaparib). In addition, the viability in assay [8] (at 0.00122 µM, OCI-P5x cells, with rucaparib 20 µM, 100% = cells with rucaparib alone) is 111% (inactive); in assay [8] (at 0.00122 µM, OCI-P5x cells, without rucaparib), 110% (inactive); in assay [8] (at 0.00488 µM, OCI-C5x cells, with rucaparib 10 µM, 100% = cells with rucaparib alone), 100% (inactive); in assay [8] (at 0.00488 µM, OCI-C5x cells, without rucaparib), 122% (inactive); in assay [8] (at 0.00488 µM, OCI-P5x cells, with rucaparib 20 µM, 100% = cells with rucaparib alone) it was 112% (inactive); in assay [8] (at 0.00488 µM, OCI-P5x cells, without rucaparib), 110% (inactive). Besides, the viability in assay [8] (at 0.0195 µM, OCI-C5x cells, with rucaparib 10 µM, 100% = cells with rucaparib alone) was 107% (inactive); in assay [8] (at 0.0195 µM, OCI-C5x cells, without rucaparib) it was 119% (inactive); in assay [8] (at 0.0195 µM, OCI-P5x cells, with rucaparib 20 µM, 100% = cells with rucaparib alone), 97.5% (active); in assay [8] (at 0.0195 µM, OCI-P5x cells, without rucaparib), 104% (inactive); in assay [8] (at 0.0781 µM, OCI-C5x cells, with rucaparib 10 µM, 100% = cells with rucaparib alone), 101% (inactive); in assay [8] (at 0.0781 µM, OCI-C5x cells, without rucaparib), 118% (inactive). Moreover, the viability in assay [8] (at 0.0781 µM, OCI-P5x cells, with rucaparib 20 µM, 100% = cells with rucaparib alone) was 103% (inactive); in assay [8] (at 0.0781 µM, OCI-P5x cells, without rucaparib) it was 100% (inactive); in assay [8] (at 0.313 µM, OCI-C5x cells, with rucaparib 10 µM, 100% = cells with rucaparib alone) it was 25% (active); in assay [8] (at 0.313 µM, OCI-C5x cells, without rucaparib), 16.8% (active); in assay [8] (at 0.313 µM, OCI-P5x cells, with rucaparib 20 µM, 100% = cells with rucaparib alone), 12.3% (active); in assay [8] (at 0.313 µM, OCI-P5x cells, without rucaparib) it was 3.86% (active). In addition, the viability in assay [8] (at 1.25 µM, OCI-C5x cells, with rucaparib 10 µM, 100% = cells with rucaparib alone) is 6.01% (active); in assay [8] (at 1.25 µM, OCI-C5x cells, without rucaparib), 5.13% (active); in assay [8] (at 1.25 µM, OCI-P5x cells, with rucaparib 20 µM, 100% = cells with rucaparib alone), 2.61% (active); in assay [8] (at 1.25 µM, OCI-P5x cells, without rucaparib), 1.15% (active); in assay [8] (at 5 µM, OCI-C5x cells, with rucaparib 10 µM, 100% = cells with rucaparib alone), 1.84% (active); in assay [8] (at 5 µM, OCI-C5x cells, without rucaparib), 1.81% (active). Further, the viability in assay [8] (at 5 µM, OCI-P5x cells, with rucaparib 20 µM, 100% = cells with rucaparib alone) is 1.46% (active); in assay [8] (at 5 µM, OCI-P5x cells, without rucaparib) it was 0.836% (active).

Take `CS[C@H]1SC[C@@H]2C(=O)N(C)[C@H](C(C)C)C(=O)OC[C@H](NC(=O)c3cnc4ccccc4n3)C(=O)N[C@H](C)C(=O)N(C)[C@H]1C(=O)N(C)[C@H](C(C)C)C(=O)OC[C@H](NC(=O)c1cnc3ccccc3n1)C(=O)N[C@H](C)C(=O)N2C`: the concentration at half-maximal activity (AC50) was 0.00331 µM (active) in assay [1]; 0.00118 µM (active) in assay [2]; 0.00263 µM (active) in assay [3]; 0.00296 µM (active) in assay [4]; 0.00186 µM (active) in assay [5]. Moreover, in assay [6], the IC50 is 0.0132 µM (active).
